The text below walks through data of ChEMBL document CHEMBL3433997, “St. Jude Leishmania screening dataset” (2016).

What all share (type): functional
Assay [1] has as its target Solute carrier family 2, facilitated glucose transporter member 1 (Homo sapiens) (UniProt P11166). As to the kind of experiment: ST_JUDE_LEISH: Cytotoxicity at 2uM final concentration against transgenic Leishmania Mexicana promastigotes LmGLUT1 that are glucose transport deficient and complemented with the human glucose transporter GLUT1. Activity is measured by DNA content using SYBR green in vitro.

The target of assay [2] is Hexose transporter 1 (Plasmodium falciparum) (UniProt O97467). As to the kind of experiment: ST_JUDE_LEISH: Cytotoxicity at 2uM final concentration against transgenic Leishmania Mexicana promastigotes LmPfHT that are glucose transport deficient and complemented with the Plasmodium falciparum hexose transporter. Activity is measured by DNA content using SYBR green in vitro.

Assay [3] concerns the target Glucose transporter (Leishmania mexicana) (UniProt O61059). As to the kind of experiment: ST_JUDE_LEISH: Cytotoxicity at 2uM final concentration against transgenic Leishmania Mexicana promastigotes LmGT2 that are glucose transport deficient and complemented with the L. Mexicana glucose transporter 2. Activity is measured by DNA content using SYBR green in vitro.

Chain of Solute carrier family 2, facilitated glucose transporter member 1 (Homo sapiens) (P11166 whole entry): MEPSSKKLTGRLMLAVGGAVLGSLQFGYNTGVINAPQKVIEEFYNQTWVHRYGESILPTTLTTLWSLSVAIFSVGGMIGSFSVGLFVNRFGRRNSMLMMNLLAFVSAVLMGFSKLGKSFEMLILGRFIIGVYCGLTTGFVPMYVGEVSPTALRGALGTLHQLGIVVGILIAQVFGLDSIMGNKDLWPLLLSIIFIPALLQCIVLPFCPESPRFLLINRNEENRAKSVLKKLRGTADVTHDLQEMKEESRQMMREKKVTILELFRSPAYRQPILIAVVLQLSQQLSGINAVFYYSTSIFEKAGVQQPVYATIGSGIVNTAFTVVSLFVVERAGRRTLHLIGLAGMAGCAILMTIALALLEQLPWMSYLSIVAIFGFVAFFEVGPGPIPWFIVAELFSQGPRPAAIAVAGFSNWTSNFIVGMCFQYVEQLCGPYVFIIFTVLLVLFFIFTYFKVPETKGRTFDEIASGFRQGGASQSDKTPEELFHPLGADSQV

On to `O=C(N[C@@H](Cc1ccccc1)[C@H](O)CNC1CCCc2ccccc21)c1cc(C2CCCC2)cc(N2CCCC2=O)c1` (stereo partly specified), for which the inhibition is -0.02% in assay [1], 0.77% in assay [2] and -0.94% in assay [3].
For `COc1ccc(-c2ccc3c(-c4ccc(F)cc4)cnc(N)c3c2)cn1`, in that order: -1.25%, -1.33% and -0.22%.
In the case of `COc1cc(C(=O)NC2CCN(Cc3ccccc3)CC2)ccc1-c1nc2c(Cl)cc(C(F)(F)F)cc2[nH]1`, the figures for the inhibition in assay [1], in assay [2] and in assay [3] were 5.51%, 3.32% and 3.49%, respectively.
For `Cc1c(Cc2ccccc2Cl)cnc2nc(N)nc(N)c12`, in that order: 18.9%, 37.5% and 24.1%.
As for `CCc1ccc(-c2nc3cc(NC(=O)c4cc([N+](=O)[O-])cc([N+](=O)[O-])c4)ccc3o2)cc1`, the results for the inhibition in assay [1], in assay [2] and in assay [3] were 2.33%, 1.19% and 2.3%, respectively.
Turning to `Oc1cc(NCc2ccccc2NCc2ccc(Cl)c(Cl)c2)nc2ccccc12`, the inhibition in assay [1] was found to be 2.41%; in assay [2], 3.68%; in assay [3], 3.11%.
On to `O=[N+]([O-])c1cccc(CNCC2CCN(Cc3ccc(Cl)c(Cl)c3)CC2)c1`, for which the inhibition in assay [1] is 18.2%; in assay [2], 9.74%; in assay [3], 12.9%.
As for `Cc1ccc(Nc2nccc(N(C)c3ccc4c(c3)nc(NC(=O)Cc3ccc(Cl)c(Cl)c3)n4C)n2)cc1S(N)(=O)=O`, the inhibition in assay [1] is 6.81%; in assay [2] it was 11.6%; in assay [3], 5.64%.
For `COCCCNC(=O)C1CCN(C(c2ccc(Cl)cc2)c2ccc(Cl)cc2)CC1`, in that order: 2.3%, 3.44% and 4.61%.
Consider `Cc1cccc2nc(-c3cccc(-c4ccc(NC(=O)Nc5ccc6c(c5)OCO6)cc4)c3)[nH]c12`, for which the inhibition is 1.72% in assay [1], 0.05% in assay [2] and 2.58% in assay [3].
On the same counts, the results for `Oc1nc(Cc2ccccc2)nc2ccc(Cl)cc12` are 2.13%, 2.54% and 4.12%.
Take `CC[C@H]1CN2CCc3cc(OC)c(OC)cc3[C@@H]2C[C@@H]1CC1=NCCc2c1[nH]c1ccc(OCc3ccccc3)cc21`: the inhibition came out at 0.63% in assay [1], 0.59% in assay [2] and 2.89% in assay [3].
